Measured values from PubChem BioAssay.
Unmarked numbers belong to inactive results. For some assays here: Measured potencies and affinities stand elsewhere. Activity calls are given as the source filed them. Unless noted, no rule for the calls is given here.

Columns and labels:
[1] = antimalarial activity against Dd2 strain (AID 2302;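 active = growth inhibition above 50% at the single 2 µM test dose, taken to imply half-maximal potency below 2 µM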;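 also: 0% = DMSO untreated growth and 100% = chloroquine plus artemisinin killed control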); settings: P. falciparum Dd2 in RBCs, LDH growth readout, 72 h; at 2 µM; hits give high values
[2] = HepG2 cytotoxicity, primary screen, cytotoxicity control for P. falciparum antimalarial project, cell-based, ATP luminescence (AID 2303;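 active = inhibition above 50%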;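 also: 0% = DMSO wells and 100% = digitonin-killed cells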); settings: HepG2 viability, 24-48 h, at 10 µM, hits give high values
[3] = biological target: L-lactate dehydrogenase (Plasmodium falciparum (isolate CDC / Honduras)) (UniProt Q27743); assay: PfLDH activity inhibition – cell lysate, 3D7 strain, counter-screen for P. falciparum growth inhibition project (AID 2304);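 also: 0% = vehicle and 100% = reference inhibitor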; settings: P. falciparum 3D7 crude extract, LDH APAD/NBT absorbance; at 2 µM; hits give high values
[4] = inhibition of 3D7 malaria parasite growth – strain 3D7 (AID 2306);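 also: 0% = DMSO wells and 100% = chloroquine plus artemisinin control wells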; settings: P. falciparum 3D7 erythrocytic growth, LDH absorbance, 72 h; at 2 µM; hits give high values
[5] = biological target: Calcium-dependent protein kinase 1 (Plasmodium falciparum (isolate 3D7)) (UniProt P62344); assay: PfCDPK1 kinase inhibitors, biochemical, TCAMS library (AID 1159585; cut-off not given, nearly all actives have IC50 up to about 0.98 µM;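 also: inhibitors leave more ATP so luminescence rises with inhibition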); settings: recombinant PfCDPK1, Kinase-Glo ATP depletion luminescence
[6] = biological target: Plasmodium falciparum protein kinase 6 (PK6, PF3D7_1337100) (UniProt Q8IDW1); assay: PfPK6 kinase inhibitors, biochemical, TCAMS library (AID 1159586); settings: recombinant PfPK6, Kinase-Glo ATP depletion luminescence
[7] = biological target: Protein kinase 7 (PK7), Plasmodium falciparum 3D7 (PF3D7_0213400) (UniProt Q7YTF7); assay: inhibition of Plasmodium PK7 catalytic activity – biochemical, TCAMS antimalarial set, Kinase-Glo luminescence (AID 1159587); settings: recombinant PfPK7, Kinase-Glo ATP depletion luminescence
[8] = biological target: Calcium-dependent protein kinase 4 (Plasmodium falciparum (isolate 3D7)) (UniProt Q8IBS5); assay: PfCDPK4 kinase inhibitors, biochemical, TCAMS library (AID 1159588; cut-off not given, nearly all actives have IC50 up to about 0.91 µM); settings: recombinant PfCDPK4, Kinase-Glo ATP depletion luminescence
Chain of Calcium-dependent protein kinase 4 (Plasmodium falciparum (isolate 3D7)) (Q8IBS5 whole entry, looked up): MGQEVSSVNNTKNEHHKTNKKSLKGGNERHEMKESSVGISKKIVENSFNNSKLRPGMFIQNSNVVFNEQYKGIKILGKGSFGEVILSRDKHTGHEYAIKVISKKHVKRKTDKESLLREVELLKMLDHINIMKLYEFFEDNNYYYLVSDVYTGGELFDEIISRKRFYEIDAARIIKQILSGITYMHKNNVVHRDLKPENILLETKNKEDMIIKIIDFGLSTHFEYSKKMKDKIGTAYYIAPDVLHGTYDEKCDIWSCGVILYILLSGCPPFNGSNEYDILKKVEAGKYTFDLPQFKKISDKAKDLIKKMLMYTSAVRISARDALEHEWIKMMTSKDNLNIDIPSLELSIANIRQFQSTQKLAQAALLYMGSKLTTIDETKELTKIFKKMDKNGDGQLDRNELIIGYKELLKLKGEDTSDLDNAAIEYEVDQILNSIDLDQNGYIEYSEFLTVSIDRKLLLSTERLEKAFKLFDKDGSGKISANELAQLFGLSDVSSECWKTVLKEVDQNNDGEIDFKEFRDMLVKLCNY

Chain of L-lactate dehydrogenase (Plasmodium falciparum (isolate CDC / Honduras)) (Q27743 whole entry, looked up): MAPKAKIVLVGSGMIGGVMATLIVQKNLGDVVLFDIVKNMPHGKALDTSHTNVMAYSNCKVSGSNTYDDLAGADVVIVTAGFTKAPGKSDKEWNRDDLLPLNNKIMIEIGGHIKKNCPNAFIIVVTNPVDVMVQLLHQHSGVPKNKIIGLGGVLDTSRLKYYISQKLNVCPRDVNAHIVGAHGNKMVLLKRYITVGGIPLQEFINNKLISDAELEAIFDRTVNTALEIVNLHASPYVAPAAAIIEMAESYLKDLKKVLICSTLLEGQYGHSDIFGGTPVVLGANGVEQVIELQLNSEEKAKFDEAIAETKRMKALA
Chain of Plasmodium falciparum protein kinase 6 (PK6, PF3D7_1337100) (Q8IDW1 1-305): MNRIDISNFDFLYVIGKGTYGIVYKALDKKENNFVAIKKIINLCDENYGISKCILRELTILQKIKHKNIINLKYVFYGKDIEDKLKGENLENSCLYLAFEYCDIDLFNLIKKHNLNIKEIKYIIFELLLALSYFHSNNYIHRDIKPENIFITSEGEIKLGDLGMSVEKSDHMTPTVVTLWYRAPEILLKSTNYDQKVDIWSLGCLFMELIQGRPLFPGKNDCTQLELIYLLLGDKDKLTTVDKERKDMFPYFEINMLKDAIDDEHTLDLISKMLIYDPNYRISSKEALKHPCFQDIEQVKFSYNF
Chain of Calcium-dependent protein kinase 1 (Plasmodium falciparum (isolate 3D7)) (P62344 whole entry, looked up): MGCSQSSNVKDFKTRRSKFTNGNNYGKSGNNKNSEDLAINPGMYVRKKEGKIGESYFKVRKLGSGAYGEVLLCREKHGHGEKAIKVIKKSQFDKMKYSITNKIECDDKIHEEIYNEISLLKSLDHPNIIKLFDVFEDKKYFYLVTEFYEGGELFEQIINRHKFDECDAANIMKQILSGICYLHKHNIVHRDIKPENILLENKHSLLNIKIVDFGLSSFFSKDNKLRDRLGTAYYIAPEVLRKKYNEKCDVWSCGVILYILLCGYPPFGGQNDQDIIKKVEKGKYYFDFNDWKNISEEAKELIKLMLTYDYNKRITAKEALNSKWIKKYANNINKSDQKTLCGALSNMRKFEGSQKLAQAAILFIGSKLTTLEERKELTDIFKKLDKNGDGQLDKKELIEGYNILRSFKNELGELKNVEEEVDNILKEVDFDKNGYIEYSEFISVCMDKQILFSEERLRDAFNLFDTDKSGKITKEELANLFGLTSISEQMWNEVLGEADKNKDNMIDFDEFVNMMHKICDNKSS
Chain of Protein kinase 7 (PK7), Plasmodium falciparum 3D7 (PF3D7_0213400) (Q7YTF7 1-343): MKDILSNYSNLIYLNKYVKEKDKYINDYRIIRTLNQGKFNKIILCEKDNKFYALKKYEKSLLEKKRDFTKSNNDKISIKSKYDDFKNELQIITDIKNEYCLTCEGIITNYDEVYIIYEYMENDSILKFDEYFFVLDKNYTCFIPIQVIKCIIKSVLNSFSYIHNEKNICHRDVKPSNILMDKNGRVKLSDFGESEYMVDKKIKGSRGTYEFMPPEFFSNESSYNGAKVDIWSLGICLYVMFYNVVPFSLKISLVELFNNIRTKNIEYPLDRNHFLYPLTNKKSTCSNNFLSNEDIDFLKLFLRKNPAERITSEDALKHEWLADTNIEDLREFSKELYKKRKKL

| Compound | growth inhibition [1] | inhibition [2] | inhibition [3] | growth inhibition [4] | outcome [5] | outcome [6] | outcome [7] | outcome [8] |
| --- | --- | --- | --- | --- | --- | --- | --- | --- |
| CN(C)c1ccc(C2c3nc[nH]c3CCN2C(=O)Nc2cccc([N+](=O)[O-])c2)cc1 (stereo not given) | 15% | -5% | 1% | 98% (active) | inactive | inactive | inactive | inactive |
| CNc1nc(NN=Cc2ccccc2Cl)nc(Nc2cccc(C(F)(F)F)c2)n1 | -9% | 12% | 0% | 84% (active) | inactive | inactive | inactive | inactive |
| Cn1c(/C=C/C(=O)NC2CCC(CCN3CCc4ccc(C#N)cc4CC3)CC2)cc2ccccc21 (stereo not given) | 29% | 15% | -1% | 101% (active) | inactive | inactive | inactive | inactive |
| O=C1CCCN1CCCNCc1ccc(-c2cccc(-c3nc4ccc(C(F)(F)F)cc4[nH]3)c2)cc1 | 98% (active) | 14% | 2% | 100% (active) | inactive | inactive | inactive | inactive |
| Cc1[nH]c(C)c(-c2ccc(CCc3cccc(C(F)(F)F)c3)nc2)c(=O)c1Cl | 97% (active) | 28% | -2% | 99% (active) | inactive | inactive | inactive | inactive |
| COc1cc(-c2ccccc2)ccc1C(=O)Nc1ccc2c(c1)N(C)CCC2 | 75% (active) | 15% | -4% | 85% (active) | inactive | inactive | inactive | inactive |
| O=C(Nc1cccc(N2CCC(NCc3cccnc3)CC2)c1)c1cccc(C(F)(F)F)c1 | 2% | 26% | -3% | 98% (active) | inactive | inactive | inactive | inactive |
| COc1cccc(CCNCc2ccc(-c3cccc(CNC4CCCC4)c3)cc2)c1 | 45% | 14% | -4% | 101% (active) | inactive | inactive | inactive | inactive |
| Clc1cccc(Cl)c1CCNCC1CCN(CC2CCCCC2)CC1 | 94% (active) | 39% | -5% | 98% (active) | inactive | inactive | inactive | inactive |
| O=C(Nc1cccc(OC2CCN(Cc3ccccc3)CC2)c1)c1ccc([N+](=O)[O-])cc1 | 2% | 6% | 3% | 100% (active) | inactive | inactive | inactive | inactive |
| COc1ccc2nccc(NC(=O)OC3CCC(NCc4ccc5c(n4)NC(=O)CS5)CC3)c2c1 (stereo not given) | 39% | 9% | -6% | 98% (active) | inactive | inactive | inactive | inactive |
| CCN1CCC(N(Cc2ccc(-c3ccc(C(F)(F)F)cc3)o2)C(=O)Cn2c(CCc3cccc(F)c3F)nc(=O)c3ccccc32)CC1 | 88% (active) | 45% | -1% | 91% (active) | inactive | inactive | inactive | inactive |
| CN(CCCCN)Cc1ccc(-c2ccc(Cl)cc2)cc1 | 20% | 96% (active) | 3% | 97% (active) | inactive | inactive | inactive | inactive |
| NC1=NC2(CCCCC2)N(Cc2ccc(Cl)c(Cl)c2)C(N)=N1 | 76% (active) | 22% | -3% | 86% (active) | inactive | inactive | inactive | inactive |
| CCOc1ccc2nc3cc([N+](=O)[O-])ccc3c(N)c2c1 | 100% (active) | 67% (active) | 3% | 99% (active) | inactive | inactive | inactive | inactive |
| CC(C)CCN1CCC(Oc2ccc(NC(=O)c3ccc4ncccc4c3)cc2Cl)C1 (stereo not given) | 14% | 33% | -4% | 95% (active) | inactive | inactive | inactive | inactive |
| COc1ccc(-c2cccc(NC(=O)c3ccc(C#N)cc3)c2)cc1CN1CCCC1 | 15% | 30% | -5% | 98% (active) | inactive | inactive | inactive | inactive |
| CC(C)N1CCC(NC(=O)N2CCCN(c3ncnc4cc(-c5ccc(Cl)cc5)sc34)CC2)CC1 | 7% | 6% | 7% | 81% (active) | inactive | inactive | inactive | inactive |
| C[C@@H](Oc1cc(-n2cnc3ccc(NC(=O)NC(C)(C)C)cc32)sc1C(N)=O)c1ccccc1Cl | 97% (active) | 28% | 1% | 95% (active) | inactive | inactive | inactive | inactive |
| COc1ccc2nc(-c3ccc(C(=O)NCCCN4CCN(c5cc(Cl)ccc5OC)CC4)cc3OC)[nH]c2c1 | 24% | -5% | 1% | 101% (active) | inactive | inactive | inactive | inactive |

| Compound | growth inhibition [1] | inhibition [2] | inhibition [3] | growth inhibition [4] | outcome [5] | outcome [6] | outcome [7] | outcome [8] |
| --- | --- | --- | --- | --- | --- | --- | --- | --- |
| Cc1[nH]nc2cc(Nc3ccnc(Nc4cccc(CN5CCOCC5)c4)n3)ccc12 | -10% | 33% | -8% | 83% (active) | inactive | inactive | inactive | inactive |
| O=C1NC(=O)C(c2cccc(NC(=O)c3ccncc3)c2)=C1c1ccccc1 | -3% | 5% | 3% | 101% (active) | inactive | inactive | inactive | inactive |
| COc1cccc(NC(=O)[C@H](C)n2c(=O)[nH]c3ccccc3c2=O)c1 | 92% (active) | 8% | -3% | 100% (active) | inactive | inactive | inactive | inactive |
| COc1ccc2c(c1)CC(NCc1ccc(-c3ccc4nc[nH]c4c3)cc1)C2 (stereo not given) | 71% (active) | 30% | 1% | 100% (active) | inactive | inactive | inactive | inactive |
| CCCC(C(=O)OCCNC)(c1ccccc1)c1ccccc1 | 96% (active) | 7% | 7% | 98% (active) | inactive | inactive | inactive | inactive |
| Cc1sc(N2CCCCC2)nc1C(=O)Nc1ccc(F)cc1C(F)(F)F | 35% | -18% | 2% | 86% (active) | inactive | inactive | inactive | inactive |
| CC(C)(C)c1cc(C(=O)N2CCC(c3ccccn3)CC2)n(Cc2ccccc2)n1 | 90% (active) | 3% | -3% | 96% (active) | inactive | inactive | inactive | inactive |
| COc1ccc2nccc([C@@H](O)CN3CCC(NC(=O)/C=C/c4cccc(C)c4)CC3)c2c1 | 28% | 16% | -2% | 84% (active) | inactive | inactive | inactive | inactive |
| Cc1cc(N[C@@H](Cc2ccccc2)C(=O)NCc2cccc(F)c2)nc(NCCc2cccs2)n1 | 22% | 9% | 2% | 99% (active) | inactive | inactive | inactive | inactive |
| COc1cc(NCCCCNc2ccc(Cl)c(Cl)c2)nc2ccccc12 | 68% (active) | 22% | 2% | 100% (active) | inactive | inactive | inactive | inactive |
| CC1(C)N=C(N)N=C(N)N1OCCCOc1cccc(Cl)c1 | 95% (active) | 65% (active) | -4% | 95% (active) | inactive | inactive | inactive | inactive |
| NC(N)=NC(=O)Nc1ccc(Cl)c(Cl)c1 | 13% | 29% | 1% | 95% (active) | inactive | inactive | inactive | inactive |
| O=C(Cn1c(CCc2cccc(F)c2F)cc(=O)c2ccccc21)N(CCN1CCCC1)Cc1ccc(-c2ccc(C(F)(F)F)cc2)cc1 | 57% (active) | 89% (active) | -2% | 99% (active) | inactive | inactive | inactive | inactive |
| Cc1nc2ccc3ccc(CN(C)c4ccc(C(=O)N[C@@H](CCC(=O)O)C(=O)O)cc4)cc3c2c(=O)[nH]1 | 27% | 42% | 1% | 95% (active) | inactive | inactive | inactive | inactive |
| Cc1cc(N2CCCC2)nc(Nc2ccc(NC(=O)c3ccco3)cc2)n1 | 43% | 23% | -3% | 100% (active) | inactive | inactive | inactive | inactive |
| O=C(/C=C/c1ccc(Cl)c(Cl)c1)NCCCCCN1CCC(NC(=O)c2ccc(F)cc2F)CC1 | 11% | 17% | -3% | 96% (active) | inactive | inactive | inactive | inactive |
| COc1cc2nccc(Nc3cc(C)cc(O)c3)c2cc1OC | -2% | -6% | 0% | 97% (active) | inactive | inactive | inactive | inactive |
| COc1cc2nc(N3CCC(CNC(=O)c4ccc(-c5cccc(C#N)c5)cc4)CC3)nc(N)c2cc1OC | 100% (active) | 18% | 6% | 100% (active) | inactive | inactive | inactive | inactive |
| COc1ccc(C(=O)N2CCC3(CC2)C(=O)N(CC(=O)NCC2CCCCC2)CN3c2ccccc2)cc1 | 99% (active) | 18% | 3% | 100% (active) | inactive | inactive | inactive | inactive |
| CCCC(=O)NC(NC(=S)Nc1ccc([N+](=O)[O-])cc1)C(Cl)(Cl)Cl (stereo not given) | 14% | 10% | 4% | 93% (active) | inactive | inactive | inactive | inactive |
